Data: PubChem BioAssay (EPA / NIEHS)
Active and inactive are the calls of the source. How the source made its calls: active means hit-call score of the fitted dose curve at least 0.9, where 1 is the maximum; inactive means score below 0.9.

read-out: Cytochrome P450 7A1 (Homo sapiens) (UniProt P22680); test: LTEA_HepaRG_CYP7A1: Life Technologies and Expression Analysis (LTEA) Assay for Cytochrome P450 7A1 (CYP7A1) using HepaRG (AID 2283496); conditions: mRNA level, 48 h; actives raise or lower the signal
Protocol: LTEA_HepaRG is a cell based, multiplexed-readout assay that uses HepaRG, a human liver cell line, with measurements taken at 48 hours after chemical dosing on a 96-well plate.LTEA_HepaRG_CYP7A1 is one of 102 assay component(s) measured in the LTEA HepaRG cell culture assay. It is a marker of NR mediated metabolism.Data from the assay component LTEA_HepaRG_CYP7A1 was analyzed into 1 endpoint. This assay endpoint, LTEA_HepaRG_CYP7A1, was analyzed with bidirectional fitting relative to DMSO as the negative control and baseline of activity. Using a type of inducible reporter, measures of mRNA induction for gain or loss-of-signal activity can be used to understand regulation of transcription factor activity. To generalize the intended target to other relatable targets, this assay endpoint is annotated to the cyp intended target family, where the subfamily is xenobiotic metabolism.
A total of 1060 chemcials from the ToxCast library were tested in eight-point concentration-response experiments. Cell culture and cytotoxicity assays were conducted at Thermo Fisher Scientific's Custom Services facility (Madison, WI). A single lot of human HepaRG cells (Thermo Fisher Scientific, Frederick, MD) was used for the cell culture experiments. 96-well format collagen type I coated plates of human HepaRG cells were prepared using established methods. Briefly, cryopreserved HepaRG cells were thawed, plated at a density of approximately 100,000 cells/well in HepaRG Thaw, Plate, and General Purpose media (HPRG770, Thermo Fisher Scientific), and incubated for 48 hours. 0.5% DMSO was selected as vehicle control to balance the requisite need of DMSO in HepaRG cultures to maintain differentiation (for example, baseline metabolism, proportions of hepatocytes vs. cholangiocytes), while enabling further hepatic receptor pathway activation (for example, PXR and CAR) in response to chemical exposure. 48 hours after plating, the culture medium was replaced with HepaRG Serum-Free Incudtion Media. Cells were exposed to each test chemical in duplicate and maintained in CO2 incubators for another 48 hours. Chemical plates were thawed to room temperature and 200x concentrations of treatment groups were prepared. 8-point conentration-reponse curves were made with the highest exposure at 100 uM, followed by half-log dilutions, all in 0.5% DMSO. Each test plate contained variouse controls, induction positive controls (1mM phenobarbital), cytotoxicity positive controls ([…] aflatoxin B1), vehicle controls (0.5% DMSO), and total lysis controls (0.5% DMSO). Cell morphology images were taken using an Essen IncuCyte FLR automated microscope, with six 96-well plates imaged in about 24 minutes. Images were captured and exported and JPEG files. Spent culture media was transfered to black-well plates for the LDH assay, and remaining media was sorted at -80 C for later use. Cells were treated with RLT buffer and frozen until shipped for gene expression analysis. Total RNA was isolated from the cell suspension in 75 uL of Buffer RLT (Qiagen, Germantown, MD 20874) by Quintiles/Expression Analysis (Durham, NC) using a custom isolation procedure. Total RNA from each plate well was transferred to a preamplification plate. Fluidigm's 96.96 Dynamic ArrayTM (Fluidigm, Amsterdam, the Netherlands) technology was used for gene expression analyses by quantitative reverse transcription polymerase chain reaction (qRT-PCR, performed by Quintiles/Expression Analysis, Durham, NC)89. Standard TaqManTM Assays (Applied Biosystems/ThermoFisher Scientific, Foster City, CA) were used to assess the expression of 93 genes selected based on their selectivity and sensitivity to important hepatic receptors known to be modulated by environmental chemicals; importance in human hepatocyte functionality; and hepatotoxicity. […]

SMILES | outcome | AC50
c1ccc2c(c1)ccc1ccccc12 | inactive | –
CCC(=C(c1ccc(O)cc1)c1ccc(OCCN(C)C)cc1)c1ccccc1 | inactive | –
O=C(OCCOCCOC(=O)c1ccccc1)c1ccccc1 | inactive | –
O=[N+]([O-])c1ccc(O)cc1 | inactive | –
OC1CCCCC1 | inactive | –
CCCCCCCCOC(=O)CCCCCCCCC(=O)OCCCCCCCC | inactive | –
C[C@@H]1C[C@H]2[C@@H]3CCC4=CC(=O)C=C[C@]4(C)[C@@]3(F)[C@@H](O)C[C@]2(C)[C@@]1(O)C(=O)COP(=O)(O)O | inactive | –
CCCCOCCO | inactive | –
CCCCC(CC)COC(=O)CCCCC(=O)OCc1ccccc1 (stereo not given) | inactive | –
CC(C)CCCCCCOC(=O)CCCCC(=O)OCCCCCCC(C)C | inactive | –
Nc1cccc2c(N)cccc12 | – | 10.1 µM (active)
NC(=O)N(O)[C@@H]1C=C[C@H](Oc2cccc(Oc3ccc(F)cc3)c2)C1 | – | 74.2 µM (active)
COCC(C)OCC(C)O (stereo not given) | inactive | –
Cc1cc(CCN2CCN(c3nsc4ccccc34)CC2)cc2c1NC(=O)CC2(C)C | – | 80.6 µM (active)
CCCCCCC(=O)O | inactive | –
O=C(O)Cc1cc(I)c(Oc2cc(I)c(O)c(I)c2)c(I)c1 | – | 48.2 µM (active)
Cc1cc(C)c(O)c(C)c1 | inactive | –
CC#C[C@]1(O)CC[C@H]2[C@@H]3CCC4=CC(=O)CCC4=C3[C@@H](c3ccc(N(C)C)cc3)C[C@@]21C | – | 43.6 µM (active)
CCCCCCCCCCCCc1ccccc1S(=O)(=O)O | – | 93.7 µM (active)
CC1=C(/C=C/C(C)=C/C=C/C(C)=C/C(=O)O)C(C)(C)CCC1 | – | 29.6 µM (active)

SMILES | outcome | AC50
CC(C)(C)c1cc(C(C)(C)C)c(O)c(C(C)(C)C)c1 | – | 16.6 µM (active)
OCCC(F)(F)C(F)(F)C(F)(F)C(F)(F)C(F)(F)C(F)(F)F | inactive | –
CN1CCC[C@H]1c1cccnc1 | inactive | –
CCOC(=O)CC(O)(CC(=O)OCC)C(=O)OCC | inactive | –
COCC(C)O (stereo not given) | inactive | –
CCCOC(=O)c1ccc(O)cc1 | inactive | –
ClC1=C(Cl)C(Cl)(Cl)C(Cl)=C1Cl | inactive | –
CC(C)(C)c1ccc(O)c(C(C)(C)C)c1 | inactive | –
O=c1c(-c2ccc(O)cc2)coc2cc(O)ccc12 | inactive | –
NC(=O)N1C(=O)C(C(=O)c2cc(Cl)cs2)c2cc(F)c(Cl)cc21 (stereo not given) | – | 16.6 µM (active)
CC(=O)CC(C)(C)O | inactive | –
CCN(CC)CCNc1ccc(CNC=O)c2sc3ccc(OC)cc3c(=O)c12 | – | 21.7 µM (active)
Cc1oc(-c2ccccc2)nc1CCOc1ccc(C[C@H](Nc2ccccc2C(=O)c2ccccc2)C(=O)O)cc1 | – | 23.4 µM (active)
CCc1nn(C2CCCCC2)c2cc(C3(C#N)CCC(C(=O)O)CC3)ccc12 (stereo not given) | – | 63.3 µM (active)
Oc1cc2ccccc2c2ccccc12 | – | 3.01 µM (active)
CCc1ccc(CCOc2ccc(CC3SC(=O)NC3=O)cc2)nc1 (stereo not given) | – | 68.5 µM (active)
c1ccc2c(c1)Cc1ccccc1-2 | inactive | –
C#C[C@]1(O)CC[C@H]2[C@@H]3CCC4=CC(=O)CC[C@@H]4[C@H]3CC[C@@]21C | – | 0.299 µM (active)
OC1CCC(C2CCCCC2)CC1 (stereo not given) | inactive | –
CC(=O)NC1(c2cccc(F)c2)CCN(CC[C@@]2(c3ccc(Cl)c(Cl)c3)CN(c3ccccc3)C(=O)CO2)CC1 | – | 38 µM (active)
